Values joined by “and” are separate entries in the source; they are usually repeats but may differ in a detail not shown here. Equal values may be shown once. Inconclusive results are not listed. Some compounds were tested as several samples or in several runs, with calls that do not always agree. Active and inactive are the calls of the source. Rule for the calls, unless noted: active = hit-call score of the fitted dose curve at least 0.9, where 1 is the maximum; inactive = score below 0.9.
How the values were obtained:
[1] = read-out: E-selectin (Homo sapiens) (UniProt P16581); assay: BSK_SAg_Eselectin: BioMAP Diversity Plus: SAg Assay for Eselectin Biomarker Activity (AID 2283091); conditions: primary human HUVEC with PBMC; actives raise or lower the signal
Procedure, shortened: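 Endpoint values derive from bidirectional fitting relative to DMSO, using ELISA-measured E-selectin in a human vascular co-culture (umbilical vein endothelium plus PBMC) sampled 24 h after dosing.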

[2] = read-out: Monokine induced gamma interferon (MIG), CXCL9 (gene 4283); assay: BSK_SAg_MIG: BioMAP Diversity Plus: SAg Assay for Monokine induced gamma interferon (MIG) Biomarker Activity (AID 2283092); conditions: primary human HUVEC with PBMC; actives raise or lower the signal
Procedure, shortened: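 HUVEC plus human PBMC co-culture, chemicals dosed and MIG (CXCL9) quantified by ELISA at 24 h. Bidirectional curve fitting against DMSO as negative control and baseline, so both gain and loss of signal count as activity.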

[3] = BSK_SAg_PBMCCytotoxicity: PBMC Cytotoxicity Assessment in the BioMAP Diversity Plus: SAg Assay (AID 2283093); conditions: primary human HUVEC with PBMC;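 note: PBMC viability measured as Alamar Blue reduction fluorescence at 546/580 nm; fitted both ways against DMSO so a hit may be loss or gain of signal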;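 for AC50: PBMC superantigen activated with SEB plus TSST-1 one hour after compound addition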
Procedure, shortened: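 Compound added to 75,000 PBMC/well for 1 h; SEB and TSST-1 then added at 20 ng/mL final each; 90 h incubation; Alamar Blue 6 h; read 546/580 nm ex/em. Activity fitted bidirectionally relative to DMSO baseline.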

[4] = read-out: Interleukin-8 (IL8), CXCL8 (gene 3576); assay: BSK_SAg_IL8: BioMAP Diversity Plus: SAg Assay for Interleukin-8 (IL8) Biomarker Activity (AID 2283094); conditions: primary human HUVEC with PBMC; actives raise or lower the signal
Procedure, shortened: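 Human umbilical vein endothelial cells co-cultured with peripheral blood mononuclear cells; IL-8 measured by ELISA 24 h after chemical dosing. Bidirectional concentration-response fitting used DMSO as negative control and activity baseline.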

[5] = BSK_SAg_Proliferation: Cell Proliferation Assessment in the BioMAP Diversity Plus: SAg Assay (AID 2283095); conditions: primary human HUVEC with PBMC;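 note: relative cell number as total protein by SRB absorbance in sub-confluent culture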
Procedure, shortened: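 Human umbilical vein endothelial cells co-cultured with peripheral blood mononuclear cells; total protein measured by sulforhodamine B staining (0.1% SRB after 10% TCA fixation), absorbance at 560 nm, at 96 h. Bidirectional fit against DMSO baseline.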

[6] = BSK_SAg_SRB: Viability Assessment in the BioMAP Diversity Plus: SAg Assay (AID 2283096); conditions: primary human HUVEC with PBMC;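 note: cells read one day after compound addition; hits may be either gain or loss of signal compared with DMSO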
Procedure, shortened: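 Total protein by sulforhodamine B staining, 24 h after dosing, in HUVEC–PBMC co-culture; DMSO-referenced bidirectional fitting.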

[7] = biological target: human CYP2C9, CYP2C9 (gene 1559) (UniProt P11712); assay: NVS_ADME_hCYP2C9: NovaScreen (NVS) CYP450-related Enzyme Activity (ADME) Assay for human CYP2C9 (AID 2283108; active = hit-call score of the fitted dose curve at least 0.9, where 1 is the maximum)
Procedure, shortened: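 Fluorescence readout of CYP2C9 activity (SF9-expressed human enzyme) at 0.75 h. The primary screen used 10 uM in duplicate, with concentration-response follow-up for actives; acetonitrile was the negative control.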

[8] = biological target: Cytochrome P450 2C19 (Homo sapiens) (UniProt P33261); assay: NVS_ADME_hCYP2C19: NovaScreen (NVS) CYP450-related Enzyme Activity (ADME) Assay for human CYP2C19 (AID 2283113; active = hit-call score of the fitted dose curve at least 0.9, where 1 is the maximum;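 note: potency for inhibition seen as loss of fluorescent signal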)
Procedure, shortened: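 Biochemical CYP2C19 inhibition screen: insect-cell recombinant protein plus fluorescent substrate, 1 h, fluorescence intensity. Acetonitrile defined baseline activity. Single 10 uM concentration in duplicate, with concentration-response follow-up for actives.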

[9] = biological target: human CYP2B6, CYP2B6 (gene 1555) (UniProt P20813); assay: NVS_ADME_hCYP2B6: NovaScreen (NVS) CYP450-related Enzyme Activity (ADME) Assay for human CYP2B6 (AID 2283101; active = hit-call score of the fitted dose curve at least 0.9, where 1 is the maximum)
Procedure, shortened: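 Recombinant human CYP2B6 with fluorogenic substrate, read by fluorescence intensity 1 h after dosing. Primary screen in duplicate at 10 uM, actives followed in concentration series; signal loss relative to acetonitrile control.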

[10] = biological target: human CYP1A1, CYP1A1 (gene 1543) (UniProt P04798); assay: NVS_ADME_hCYP1A1: NovaScreen (NVS) CYP450-related Enzyme Activity (ADME) Assay for human CYP1A1 (AID 2283100; active = hit-call score of the fitted dose curve at least 0.9, where 1 is the maximum)
Procedure, shortened: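 Inhibition of recombinant CYP1A1 turnover was assessed fluorometrically in a biochemical format 1 h after compound exposure. Testing began at 10 uM in duplicate and progressed to concentration series reaching 20 uM, with on-plate positive and negative controls.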

[11] = biological target: human CYP2A6, CYP2A6 (gene 1548) (UniProt P11509); assay: NVS_ADME_hCYP2A6: NovaScreen (NVS) CYP450-related Enzyme Activity (ADME) Assay for human CYP2A6 (AID 2283099; active = hit-call score of the fitted dose curve at least 0.9, where 1 is the maximum)
Procedure, shortened: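 Loss of fluorescence signal relative to acetonitrile vehicle reported CYP2A6 inhibition in a cell-free system using insect-cell-derived enzyme. Readings were taken at 0.5 h; top concentration in follow-up dose series was 20 uM.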

[12] = biological target: human CYP1A2, CYP1A2 (gene 1544) (UniProt P05177); assay: NVS_ADME_hCYP1A2: NovaScreen (NVS) CYP450-related Enzyme Activity (ADME) Assay for human CYP1A2 (AID 2283102; active = hit-call score of the fitted dose curve at least 0.9, where 1 is the maximum;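 note: potency for inhibition since loss of fluorescence marks reduced CYP1A2 activity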)
Procedure, shortened: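 Inhibition scored as decrease in fluorescent product versus acetonitrile negative control. Enzyme: insect-cell recombinant human CYP1A2, substrate-specific, cell-free. Reading at 0.5 h; 10 uM duplicate initial screen with positive and negative controls on every plate.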

[13] = biological target: Cytochrome P450 2C18 (Homo sapiens) (UniProt P33260); assay: NVS_ADME_hCYP2C18: NovaScreen (NVS) CYP450-related Enzyme Activity (ADME) Assay for human CYP2C18 (AID 2283103)
Procedure, shortened: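 Cell-free recombinant human CYP2C18 with fluorogenic substrate; fluorescence intensity read 0.5 h after dosing. Single-point screen at 10 uM in duplicate, then concentration-response up to 20 uM; loss of signal fitted against acetonitrile baseline.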

[14] = biological target: human CYP2J2, CYP2J2 (gene 1573) (UniProt P51589); assay: NVS_ADME_hCYP2J2: NovaScreen (NVS) CYP450-related Enzyme Activity (ADME) Assay for human CYP2J2 (AID 2283106; active = hit-call score of the fitted dose curve at least 0.9, where 1 is the maximum)
Procedure, shortened: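 Cell-free assay of recombinant CYP2J2 with a fluorogenic substrate, read 1 h after dosing; loss of signal versus acetonitrile. Primary screen at 10 uM in duplicate, then concentration-response up to 20 uM for chemicals passing threshold (e.g., 30% inhibition).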

Measured: AC50

Sequence of human CYP2C9, CYP2C9 (gene 1559) (P11712 whole entry, looked up): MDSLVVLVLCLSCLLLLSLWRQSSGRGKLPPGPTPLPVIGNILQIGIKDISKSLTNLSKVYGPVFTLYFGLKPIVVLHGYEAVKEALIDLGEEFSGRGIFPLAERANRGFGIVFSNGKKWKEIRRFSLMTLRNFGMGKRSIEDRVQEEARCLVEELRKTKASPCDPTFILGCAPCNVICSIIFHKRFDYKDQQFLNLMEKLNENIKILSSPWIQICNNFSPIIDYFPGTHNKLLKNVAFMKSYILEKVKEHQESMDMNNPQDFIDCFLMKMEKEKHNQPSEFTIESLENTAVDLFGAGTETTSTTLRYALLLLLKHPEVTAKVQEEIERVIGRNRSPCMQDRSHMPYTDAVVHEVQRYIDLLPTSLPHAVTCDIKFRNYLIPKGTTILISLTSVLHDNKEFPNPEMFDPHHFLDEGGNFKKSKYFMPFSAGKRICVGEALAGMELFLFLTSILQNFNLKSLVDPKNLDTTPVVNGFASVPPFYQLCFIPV
Sequence of E-selectin (Homo sapiens) (P16581 whole entry, looked up): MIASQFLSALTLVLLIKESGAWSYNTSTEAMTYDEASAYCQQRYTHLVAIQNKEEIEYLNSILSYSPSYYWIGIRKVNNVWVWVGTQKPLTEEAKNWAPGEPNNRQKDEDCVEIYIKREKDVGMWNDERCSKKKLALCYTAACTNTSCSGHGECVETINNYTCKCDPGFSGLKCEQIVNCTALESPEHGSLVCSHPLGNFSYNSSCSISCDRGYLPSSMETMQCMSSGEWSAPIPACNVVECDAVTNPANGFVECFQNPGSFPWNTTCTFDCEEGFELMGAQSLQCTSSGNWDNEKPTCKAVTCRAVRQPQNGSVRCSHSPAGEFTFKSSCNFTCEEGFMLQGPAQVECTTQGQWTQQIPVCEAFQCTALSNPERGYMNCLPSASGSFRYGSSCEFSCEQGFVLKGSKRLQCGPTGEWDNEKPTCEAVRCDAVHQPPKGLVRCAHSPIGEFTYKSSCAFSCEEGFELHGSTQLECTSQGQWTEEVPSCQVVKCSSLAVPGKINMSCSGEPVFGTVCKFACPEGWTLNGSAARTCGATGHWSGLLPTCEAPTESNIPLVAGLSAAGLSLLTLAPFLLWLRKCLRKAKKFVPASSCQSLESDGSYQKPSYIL
Sequence of Cytochrome P450 2C18 (Homo sapiens) (P33260 whole entry, looked up): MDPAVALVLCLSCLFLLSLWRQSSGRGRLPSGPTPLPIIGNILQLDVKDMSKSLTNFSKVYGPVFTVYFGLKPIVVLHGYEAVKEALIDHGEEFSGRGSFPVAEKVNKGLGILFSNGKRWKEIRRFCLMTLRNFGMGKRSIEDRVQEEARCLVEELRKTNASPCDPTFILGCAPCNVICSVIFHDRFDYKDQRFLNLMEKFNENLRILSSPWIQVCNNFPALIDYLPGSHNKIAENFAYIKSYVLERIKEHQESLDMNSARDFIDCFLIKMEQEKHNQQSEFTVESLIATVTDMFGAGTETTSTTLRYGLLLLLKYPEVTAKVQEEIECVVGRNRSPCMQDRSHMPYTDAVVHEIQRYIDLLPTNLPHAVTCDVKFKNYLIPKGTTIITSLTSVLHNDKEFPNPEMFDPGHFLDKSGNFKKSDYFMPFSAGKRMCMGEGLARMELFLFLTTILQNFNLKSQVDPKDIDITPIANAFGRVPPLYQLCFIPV
Sequence of human CYP1A1, CYP1A1 (gene 1543) (P04798 whole entry, looked up): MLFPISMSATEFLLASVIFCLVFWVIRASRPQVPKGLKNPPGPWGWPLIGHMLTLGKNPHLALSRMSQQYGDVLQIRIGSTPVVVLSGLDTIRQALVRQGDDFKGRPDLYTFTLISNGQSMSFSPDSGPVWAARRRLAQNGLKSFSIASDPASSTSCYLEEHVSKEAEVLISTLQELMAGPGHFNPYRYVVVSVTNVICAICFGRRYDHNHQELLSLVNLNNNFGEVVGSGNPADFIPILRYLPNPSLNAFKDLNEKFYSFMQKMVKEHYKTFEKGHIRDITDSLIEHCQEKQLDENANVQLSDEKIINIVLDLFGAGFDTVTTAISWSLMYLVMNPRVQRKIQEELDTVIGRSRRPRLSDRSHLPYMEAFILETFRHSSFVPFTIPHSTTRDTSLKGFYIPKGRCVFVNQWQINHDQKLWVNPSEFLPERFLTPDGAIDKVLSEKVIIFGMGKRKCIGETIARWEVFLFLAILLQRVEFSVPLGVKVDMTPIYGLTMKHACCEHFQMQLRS
Sequence of human CYP1A2, CYP1A2 (gene 1544) (P05177 whole entry, looked up): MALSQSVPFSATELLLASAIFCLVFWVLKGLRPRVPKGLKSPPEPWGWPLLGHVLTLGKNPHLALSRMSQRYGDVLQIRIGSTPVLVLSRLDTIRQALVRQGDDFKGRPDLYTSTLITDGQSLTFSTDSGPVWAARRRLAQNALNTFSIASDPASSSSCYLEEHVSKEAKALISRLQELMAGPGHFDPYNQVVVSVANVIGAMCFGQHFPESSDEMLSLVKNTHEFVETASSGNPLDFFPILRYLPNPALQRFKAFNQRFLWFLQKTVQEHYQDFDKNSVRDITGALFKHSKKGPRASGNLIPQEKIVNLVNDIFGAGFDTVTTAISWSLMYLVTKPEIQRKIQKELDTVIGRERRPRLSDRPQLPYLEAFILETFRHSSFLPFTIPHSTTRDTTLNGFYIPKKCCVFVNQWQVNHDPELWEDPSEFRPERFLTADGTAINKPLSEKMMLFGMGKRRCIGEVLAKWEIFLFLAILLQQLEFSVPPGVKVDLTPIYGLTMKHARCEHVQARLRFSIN
Sequence of human CYP2B6, CYP2B6 (gene 1555) (P20813 whole entry, looked up): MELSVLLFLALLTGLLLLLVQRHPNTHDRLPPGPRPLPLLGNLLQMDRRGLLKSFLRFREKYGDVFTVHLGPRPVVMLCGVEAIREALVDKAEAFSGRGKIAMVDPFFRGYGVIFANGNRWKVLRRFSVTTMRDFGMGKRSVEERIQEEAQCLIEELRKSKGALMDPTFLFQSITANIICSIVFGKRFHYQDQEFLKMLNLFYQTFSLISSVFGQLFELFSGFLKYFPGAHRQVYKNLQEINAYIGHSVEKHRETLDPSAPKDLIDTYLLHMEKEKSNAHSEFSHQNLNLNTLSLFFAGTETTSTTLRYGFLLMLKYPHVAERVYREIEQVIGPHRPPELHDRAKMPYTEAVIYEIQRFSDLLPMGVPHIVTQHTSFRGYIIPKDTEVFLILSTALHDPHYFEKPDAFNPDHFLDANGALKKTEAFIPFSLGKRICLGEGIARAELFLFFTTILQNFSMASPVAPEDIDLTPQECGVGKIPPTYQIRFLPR
Sequence of human CYP2J2, CYP2J2 (gene 1573) (P51589 whole entry, looked up): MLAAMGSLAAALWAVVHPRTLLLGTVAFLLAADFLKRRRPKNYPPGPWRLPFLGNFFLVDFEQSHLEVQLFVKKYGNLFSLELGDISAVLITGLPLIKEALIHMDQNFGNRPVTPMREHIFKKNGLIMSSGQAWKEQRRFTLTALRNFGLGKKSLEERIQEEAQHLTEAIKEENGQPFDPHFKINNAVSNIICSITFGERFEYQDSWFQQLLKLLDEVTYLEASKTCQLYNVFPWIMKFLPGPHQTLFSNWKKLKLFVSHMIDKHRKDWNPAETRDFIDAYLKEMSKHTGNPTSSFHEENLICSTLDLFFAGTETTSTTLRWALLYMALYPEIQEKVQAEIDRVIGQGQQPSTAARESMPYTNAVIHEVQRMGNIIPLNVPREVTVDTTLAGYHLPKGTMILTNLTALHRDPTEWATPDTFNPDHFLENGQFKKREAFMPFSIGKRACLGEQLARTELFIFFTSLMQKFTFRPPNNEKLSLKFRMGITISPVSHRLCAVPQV
Sequence of human CYP2A6, CYP2A6 (gene 1548) (P11509 whole entry, looked up): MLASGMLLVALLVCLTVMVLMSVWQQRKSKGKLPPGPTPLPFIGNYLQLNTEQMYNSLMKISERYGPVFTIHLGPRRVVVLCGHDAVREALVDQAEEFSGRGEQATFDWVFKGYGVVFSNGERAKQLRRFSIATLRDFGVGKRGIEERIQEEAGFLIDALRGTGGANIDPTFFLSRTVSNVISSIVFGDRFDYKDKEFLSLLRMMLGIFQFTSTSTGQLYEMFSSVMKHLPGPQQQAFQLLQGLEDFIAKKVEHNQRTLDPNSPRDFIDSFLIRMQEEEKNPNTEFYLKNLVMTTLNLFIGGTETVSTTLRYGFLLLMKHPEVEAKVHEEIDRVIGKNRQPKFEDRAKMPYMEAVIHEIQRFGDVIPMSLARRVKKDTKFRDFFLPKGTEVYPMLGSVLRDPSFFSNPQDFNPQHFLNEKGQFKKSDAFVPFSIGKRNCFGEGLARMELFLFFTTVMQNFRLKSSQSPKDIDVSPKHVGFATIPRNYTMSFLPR

O=C(O)C(F)(F)C(F)(F)C(F)(F)C(F)(F)C(F)(F)C(F)(F)C(F)(F)C(F)(F)C(F)(F)C(F)(F)F
inactive: [1] | [2] | [3] | [4] | [5] | [6]
active: [1] 35.3 µM | [2] 34.9 µM | [3] 31.5 µM | [4] 26.8 µM | [5] 32.8 µM | [6] 29.4 µM | [7] 1.58 µM | [8] 16.2 µM

CC(C)(C)CC(C)(C)c1ccc(O)cc1
active: [1] 9.86 µM | [2] 10.7 µM | [3] 8.43 µM | [4] 10.2 µM | [5] 5.84 µM | [6] 11.3 µM | [9] 6.7 µM

ClC1=C(Cl)[C@]2(Cl)[C@H]3[C@H]([C@H]4C=C[C@H]3C4)[C@@]1(Cl)C2(Cl)Cl
active: [3] 20 µM | [5] 20 µM | [6] 5.42 µM
inactive: [2] | [4]

COC[C@H](C)N(C(=O)CCl)c1c(C)csc1C
inactive: [2] | [3] | [4] | [5] | [6]

CCOC(=O)/C=C(C)/C=C/C[C@@H](C)CCCC(C)C
inactive: [2]
active: [3] 26.4 µM | [4] 20 µM | [5] 31.5 µM | [6] 33.1 µM

CCOP(=S)(OCC)Oc1nc(Cl)c(Cl)cc1Cl
active: [1] 28 µM | [3] 34.3 µM | [5] 34.4 µM
inactive: [2] | [6]

COc1cc(OC)nc(NC(=O)NS(=O)(=O)c2ncccc2C(=O)N(C)C)n1
inactive: [1] | [2] | [3] | [4] | [5] | [6]

ClC1(Cl)C2(Cl)C3(Cl)C4(Cl)C(Cl)(Cl)C5(Cl)C3(Cl)C1(Cl)C5(Cl)C24Cl (stereo unspecified)
inactive: [2] | [3] | [4] | [5] | [6] | [10]

O=C(O)C(Cl)(Cl)Cl
inactive: [1] | [2] | [3] | [4] | [5] | [6]

CCCCCCCCc1ccc(O)cc1
active: [1] 29.2 µM | [2] 35.6 µM | [3] 29 µM | [4] 32.2 µM | [5] 19.3 µM | [6] 38.2 µM
inactive: [11]

CC(C)(OO)c1ccccc1
inactive: [1] | [2] | [3] | [5] | [6]

COP(=S)(OC)Oc1ccc(Sc2ccc(OP(=S)(OC)OC)cc2)cc1
active: [1] 30.4 µM | [5] 28.8 µM | [12] 7.61 µM | [13] 5.83 µM | [14] 3.3 µM | [7] 505 nM and 5.52 µM | [8] 4.32 µM and 1.06 µM
inactive: [2] | [3] | [6]
